# Laboratory results reported in paper PMC5540273 (PLoS ONE, 2017).
# “And” between values parts separate entries of the source, which are not always exact repeats. Equal values may be shown once. Read-outs that look alike come from different tables or passages of the source.
# How the values were obtained:
# [1] = system: TSSK3; details: concentration: 1 μM, replicates: in singlicate, n = 1
# [2] = system: TTK; details: concentration: 1 μM, replicates: in singlicate, n = 1
# [3] = system: TXK; details: concentration: 1 μM, replicates: in singlicate, n = 1
# [4] = system: TYK2(JH1domain-catalytic); details: concentration: 1 μM, replicates: in singlicate, n = 1
# [5] = system: TYK2(JH2domain-pseudokinase); details: concentration: 1 μM, replicates: in singlicate, n = 1
# [6] = system: TYRO3; details: concentration: 1 μM, replicates: in singlicate, n = 1
# [7] = system: ULK1; details: concentration: 1 μM, replicates: in singlicate, n = 1
# [8] = system: ULK2; details: concentration: 1 μM, replicates: in singlicate, n = 1
# [9] = system: ULK3; details: concentration: 1 μM, replicates: in singlicate, n = 1
# [10] = system: T1, VEGFR2; details: concentration: 1 μM, replicates: in singlicate, n = 1
# T1 construct: gene KDR
# [11] = system: T2, VPS34; details: concentration: 1 μM, replicates: in singlicate, n = 1
# T2 construct: gene PIK3C3
# [12] = system: VRK2; details: concentration: 1 μM, replicates: in singlicate; n = 1
# [13] = system: WEE1; details: concentration: 1 μM, replicates: in singlicate; n = 1
# [14] = system: WEE2; details: concentration: 1 μM, replicates: in singlicate, n = 1
# [15] = system: WNK1; details: concentration: 1 μM, replicates: in singlicate, n = 1
# [16] = system: WNK2; details: concentration: 1 μM, replicates: in singlicate; n = 1
# [17] = system: WNK3; details: concentration: 1 μM, replicates: in singlicate, n = 1
# [18] = system: WNK4; details: concentration: 1 μM, replicates: in singlicate, n = 1
# [19] = system: T3, YANK1; details: concentration: 1 μM, replicates: in singlicate, n = 1
# T3 construct: gene STK32A
# [20] = system: T4, YANK2; details: concentration: 1 μM, replicates: in singlicate, n = 1
# T4 construct: gene STK32B
# 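Note: KINOMEscan kinase panel screen.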
structure (smiles),measurement,setting,value
Cn1cc(-c2ccc3c(c2)CCN3C(=O)Cc2ccccc2Cl)c2c(N)ncnc21 [GSK2608885],%Inh,[1],7%
same,%Inh,[2],17%
same,%Inh,[3],85%
same,%Inh,[4],33%
same,%Inh,[5],0%
same,%Inh,[6],100%
same,%Inh,[7],6%
same,%Inh,[8],0%
same,%Inh,[9],6%
same,%Inh,[10],82%
same,%Inh,[11],0%
same,%Inh,[12],0%
same,%Inh,[13],0%
same,%Inh,[14],0%
same,%Inh,[15],0%
same,%Inh,[16],17%
same,%Inh,[17],6%
same,%Inh,[18],25%
same,%Inh,[19],32%
same,%Inh,[20],84%
COc1cc2c(cc1OC[C@@H](O)CO)ncc1c3ccc(C#N)cc3[nH]c21,%Inh,[1],0%
same,%Inh,[2],0%
same,%Inh,[3],0%
same,%Inh,[4],0%
same,%Inh,[5],22%
same,%Inh,[6],0%
same,%Inh,[7],71%
same,%Inh,[8],99.2%
same,%Inh,[9],50%
same,%Inh,[10],19%
same,%Inh,[11],0%
same,%Inh,[12],9%
same,%Inh,[13],0%
same,%Inh,[14],0%
same,%Inh,[15],1%
same,%Inh,[16],0%
same,%Inh,[17],2%
same,%Inh,[18],0%
same,%Inh,[19],19%
same,%Inh,[20],0%
CCc1nc(-c2cccc(C)c2)c(-c2ccnc(NCc3ccccc3)c2)s1,%Inh,[1],1%
same,%Inh,[2],12%
same,%Inh,[3],0%
same,%Inh,[4],0%
same,%Inh,[5],0%
same,%Inh,[6],0%
same,%Inh,[7],0%
same,%Inh,[8],8%
same,%Inh,[9],0%
same,%Inh,[10],0%
same,%Inh,[11],3%
same,%Inh,[12],0%
same,%Inh,[13],0%
same,%Inh,[14],25%
same,%Inh,[15],0%
same,%Inh,[16],12%
same,%Inh,[17],0%
same,%Inh,[18],0%
same,%Inh,[19],0%
same,%Inh,[20],2%
COc1ccc(Nc2nccc(N3CCC(NC(=O)Nc4cccc(C(C)=O)c4)C3)n2)cc1 (centres unmarked) [GSK1379731],%Inh,[1],8%
same,%Inh,[2],15%
same,%Inh,[3],0%
same,%Inh,[4],35%
same,%Inh,[5],16%
same,%Inh,[6],6%
same,%Inh,[7],18%
same,%Inh,[8],0%
same,%Inh,[9],16%
same,%Inh,[10],0%
same,%Inh,[11],31%
same,%Inh,[12],95.1%
same,%Inh,[13],6%
same,%Inh,[14],0%
same,%Inh,[15],4%
same,%Inh,[16],6%
same,%Inh,[17],28%
same,%Inh,[18],0%
same,%Inh,[19],0%
same,%Inh,[20],0%
Cl.Nc1ncnc2occ(-c3ccc(NC(=O)Nc4cc(C(F)(F)F)ccc4F)cc3)c12 [SB-707548],%Inh,[1],11%
same,%Inh,[2],35%
same,%Inh,[3],0%
same,%Inh,[4],0%
same,%Inh,[5],12%
same,%Inh,[6],0%
same,%Inh,[7],0%
same,%Inh,[8],0%
same,%Inh,[9],19%
same,%Inh,[10],99.8%
same,%Inh,[11],5%
same,%Inh,[12],0%
same,%Inh,[13],10%
same,%Inh,[14],6%
same,%Inh,[15],4%
same,%Inh,[16],11%
same,%Inh,[17],28%
same,%Inh,[18],13%
same,%Inh,[19],0%
same,%Inh,[20],17%
O=C1NC(=O)C(N2CCc3ccccc32)=C1c1cccc(Cl)c1 [SB-408010],%Inh,[1],0%
same,%Inh,[2],39%
same,%Inh,[3],0%
same,%Inh,[4],4%
same,%Inh,[5],0%
same,%Inh,[6],0%
same,%Inh,[7],0%
same,%Inh,[8],0%
same,%Inh,[9],14%
same,%Inh,[10],6%
same,%Inh,[11],0%
same,%Inh,[12],0%
same,%Inh,[13],0%
same,%Inh,[14],4%
same,%Inh,[15],0%
same,%Inh,[16],14%
same,%Inh,[17],0%
same,%Inh,[18],89%
same,%Inh,[19],0%
same,%Inh,[20],19%
COC(=O)Nc1nc2cc(Oc3ccc(NC(=O)Nc4cc(F)ccc4F)cc3)ccc2[nH]1.Cl [GW701424],%Inh,[1],8%
same,%Inh,[2],0%
same,%Inh,[3],88%
same,%Inh,[4],30%
same,%Inh,[5],46%
same,%Inh,[6],0%
same,%Inh,[7],0%
same,%Inh,[8],0%
same,%Inh,[9],7%
same,%Inh,[10],68%
same,%Inh,[11],0%
same,%Inh,[12],30%
same,%Inh,[13],1%
same,%Inh,[14],9%
same,%Inh,[15],12%
same,%Inh,[16],0%
same,%Inh,[17],48%
same,%Inh,[18],58%
same,%Inh,[19],0%
same,%Inh,[20],0%
Cl.Cl.Cl.Fc1ccc(-c2ncn(C3CCNCC3)c2-c2ccnc(Nc3ccccc3)n2)cc1 [SB-238039],%Inh,[1]; 1 µM,19% and 5%
same,%Inh,[2]; 1 µM,15% and 3%
same,%Inh,[3]; 1 µM,3% and 0%
same,%Inh,[4]; 1 µM,35% and 0%
same,%Inh,[5]; 1 µM,18% and 0%
same,%Inh,[6]; 1 µM,0% and 12%
same,%Inh,[7]; 1 µM,28% and 6%
same,%Inh,[8]; 1 µM,21% and 29%
same,%Inh,[9]; 1 µM,24% and 26%
same,%Inh,[10]; 1 µM,0% and 9%
same,%Inh,[11]; 1 µM,44% and 8%
same,%Inh,[12],100%
same,%Inh,[13],0%
same,%Inh,[14]; 1 µM,0% and 24%
same,%Inh,[15]; 1 µM,30% and 0%
same,%Inh,[16],0%
same,%Inh,[17]; 1 µM,26% and 0%
same,%Inh,[18]; 1 µM,30% and 0%
same,%Inh,[19]; 1 µM,95.6% and 93.7%
same,%Inh,[20]; 1 µM,94.1% and 88%
Cc1cccc(Cn2ccn3c(=O)cc(N4CCOCC4)nc23)c1 [GSK2297542],%Inh,[1],17%
same,%Inh,[2],62%
same,%Inh,[3],0%
same,%Inh,[4],0%
same,%Inh,[5],26%
same,%Inh,[6],8%
same,%Inh,[7],2%
same,%Inh,[8],0%
same,%Inh,[9],10%
same,%Inh,[10],0%
same,%Inh,[11],94.6%
same,%Inh,[12],0%
same,%Inh,[13],22%
same,%Inh,[14],22%
same,%Inh,[15],9%
same,%Inh,[16],6%
same,%Inh,[17],12%
same,%Inh,[18],8%
same,%Inh,[19],20%
same,%Inh,[20],0%
Cc1ccc(NC(=O)c2ccnc(N3CCN(C)CC3)c2)cc1-c1ccc(C(=O)NCC2CC2)cc1 [GW775604],%Inh,[1],0%
same,%Inh,[2],0%
same,%Inh,[3],0%
same,%Inh,[4],100%
same,%Inh,[5],0%
same,%Inh,[6],0%
same,%Inh,[7],0%
same,%Inh,[8],100%
same,%Inh,[9],0%
same,%Inh,[10],0%
same,%Inh,[11],0%
same,%Inh,[12],17%
same,%Inh,[13],0%
same,%Inh,[14],0%
same,%Inh,[15],0%
same,%Inh,[16],0%
same,%Inh,[17],0%
same,%Inh,[18],0%
same,%Inh,[19],0%
same,%Inh,[20],1%
